The record followed here is PubChem BioAssay AID620 (Sanford-Burnham Center for Chemical Genomics, 2007).

About 360 (0.41%) of roughly 87,000 compounds were called active. No stated cut-off is given here; in the data, active means cytotoxicity above about 50%; inactive means the rest. Shown is part of a subset that was picked to be rich in actives.

This test is described as follows: HT1080 cell viability loss – fluorescence readout (AID 620).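 Further: cells exposed to compound overnight then 4 h with Alamar Blue; 0% = vehicle DMSO and 100% = killing control.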 The following applies: at 10 µM, stronger effect = higher value.
On to `COc1cc(C)nc(N2CCCC(C(=O)NC3CCC(C)CC3)C2)n1` (stereo not drawn), for which the cytotoxicity is -9.4% (inactive).
Consider `Cc1cc(F)c(F)c(C(=O)N2CCN(C)CC2)c1Cl`, for which the cytotoxicity was 6.8% (inactive).
Consider `COc1ccc(NS(=O)(=O)c2cc(OC)ccc2NC(=O)c2cc(C)oc2C)cc1`, for which the cytotoxicity is 54% (active).
Consider `COc1ccc(NC(=O)/C(Cl)=C(/Cl)S(=O)Cc2ccc(C)cc2)cn1` (stereo not drawn), for which the cytotoxicity is 92.3% (active).
As to `CC(C)Oc1ccccc1C1CC(=O)Nc2cc3c(cc21)OCCO3` (stereo not drawn), the cytotoxicity is 70.5% (active).
For the compound `Cc1[nH]nc2c1C(C1CC=CCC1)C(C#N)=C(N)O2` (stereo not drawn), the cytotoxicity is 73% (active).
For the compound `CS(=O)(=O)c1nc(-c2ccccc2)cc(C(F)(F)F)n1`, the cytotoxicity was 59.4% (active).
For `Cc1onc(-c2ccccc2)c1C(=O)Nc1cc(C(F)(F)F)ccc1N1CCOCC1`, the cytotoxicity was 59.2% (active).
Consider `CCOc1cc(/C=N/n2cnnc2)ccc1O`, for which the cytotoxicity was -5% (inactive).
To `CCn1ncc(C2=NOC(C(=O)NCC(C)C)C2)c1C` (stereo not drawn) belongs 1.4% (inactive); to `Cc1ccsc1C1NC(=O)c2c(sc3c2CCN(C)C3)N1` (stereo not drawn), 9.6% (inactive).
To `CCOc1ccc(Br)cc1/C(C)=N\NC1=NCCN1` belongs 12.3% (inactive).
To `CC(=O)c1ccc(NC(=O)C(Cc2ccccc2)NC(=O)c2ccco2)cc1` (stereo not drawn) belongs 16.9% (inactive).
As for `O=S(=O)(Nc1ccc2c(c1)OCO2)c1ccc(Br)s1`, the cytotoxicity was 9.9% (inactive).
Take `COc1cc(NC(=O)COc2ccc(F)cc2)nc(OC)n1`: the cytotoxicity was 5% (inactive).
In the case of `CCOc1ccc2nc(NCCO)[nH]c2c1`, the cytotoxicity was -12% (inactive).
For `CCOC(=O)Cn1nc(-c2ccc(Cl)cc2)ccc1=O`, the cytotoxicity was -5% (inactive).
On to `COCCn1c(SCC(=O)NCc2cccs2)nnc1-c1ccc(OC)cc1`, for which the cytotoxicity was 7.9% (inactive).
Take `CCC(=O)Nc1nonc1-c1nc2ccccc2n1Cc1cccc2ccccc12`: the cytotoxicity is 56.3% (active).
On to `COc1nc(NCc2ccco2)nc(N2CCC(C)CC2)n1`, for which the cytotoxicity is -3.4% (inactive).
For the compound `COc1ccccc1-n1cnc2cc(C(=O)NCc3ccco3)ccc21`, the cytotoxicity is -2.4% (inactive).
As to `COC1=C(OC)c2ccccc2C(C(=O)O)N/C1=C(/C)Nc1ccncc1` (stereo not drawn), the cytotoxicity is -1% (inactive).
For `COc1ccc(-n2nnc3c(=O)n(C/C=C/c4ccccc4)cnc32)cc1`, the cytotoxicity was -3.8% (inactive).
To `O=C(c1cnn2cccnc12)N1CCN(c2ccccc2)CC1` belongs 6.5% (inactive); to `COC(=O)c1ccc(Oc2nc(C)cc(Oc3ccccc3)n2)cc1`, 11.3% (inactive); to `CN(C)CCNS(=O)(=O)c1ccc(Cl)cc1`, -7.5% (inactive).
For the compound `CC1Cc2ccccc2N1S(=O)(=O)c1ccc2c(c1)n(C)c(=O)c(=O)n2C` (stereo not drawn), the cytotoxicity was -1.8% (inactive).
Then `COc1ccc(N2CCN(C(=O)CN(Cc3ccc(Cl)cc3)S(C)(=O)=O)CC2)cc1`, with -6.4% (inactive); and `COc1cccc(NC(=O)c2ccccc2-c2nc(-c3ccc(Cl)cc3)no2)c1`, with 16.9% (inactive); and `CCOc1ccccc1-c1nc(-c2cc3ccccc3nc2OC)no1`, with -4.6% (inactive).
As for `COc1ccc(C(=O)Nc2nnc(C(F)(F)F)s2)cc1`, the cytotoxicity is 66.8% (active).
With `CCn1ncc(C2=NOC(C(=O)NCc3ccc(OC)cc3)C2)c1C` (stereo not drawn), the cytotoxicity was 2% (inactive).
Consider `CCNc1nc(NCC)nc(N2CC(=O)N(CC(=O)OCC)C2=N)n1`, for which the cytotoxicity was 4.9% (inactive).
As for `CCCC(=O)Nc1ccc(NC(=O)CCc2ccccc2)cn1`, the cytotoxicity is 8.6% (inactive).
Then `CCC1=C(C)N(CCCC(=O)O)C(=O)NC1c1cccc(Cl)c1Cl` (stereo not drawn), with -11.7% (inactive).
To `CCOc1ccc2nc(SCC(=O)NC(=O)NCc3ccco3)[nH]c2c1` belongs -12.9% (inactive); to `Cc1c(C(=O)OCC2CCCO2)[nH]c2c1C(=O)CC(c1ccc(N(C)C)cc1)C2` (stereo not drawn), -2.7% (inactive); to `COc1ccc(C2=Nn3c(nnc3-c3ccncc3)SC2)cc1`, -6.8% (inactive).
For the compound `CCC1=Nc2cc(C(=O)NCCCOC(C)C)ccc2Sc2ccccc21`, the cytotoxicity was 39.6% (inactive).
Turning to `COC(=O)Nc1ccc(S(=O)(=O)N2CCCc3ccccc32)cc1`, the cytotoxicity is 53% (active).
Take `CN1CCN(C(=O)c2ccc(C3SCC(=O)N3Cc3ccco3)cc2)CC1` (stereo not drawn): the cytotoxicity is -8.2% (inactive).
Consider `COc1ccc(-c2n[nH]c(C)c2-c2ccc(Cl)cc2)c(O)c1`, for which the cytotoxicity is -10.8% (inactive).
With `CCOC(=O)c1cnc(SCc2ccc(C)cc2)nc1N`, the cytotoxicity is 5.8% (inactive).
On to `COc1cc(CC(=O)Oc2ccc3c(c2)OCO3)cc(OC)c1OC`, for which the cytotoxicity is 2.2% (inactive).
Regarding `CN1CCN(CCCN2c3ccccc3Sc3ccc(C(F)(F)F)cc32)CC1`, the cytotoxicity was 7.7% (inactive).
Regarding `Cc1ccc(NC(=O)CN(C)c2ccc(S(=O)(=O)N3CCN(C)CC3)cn2)cc1`, the cytotoxicity is -4.8% (inactive).
To `COc1ccc(-c2nnc3n2N=C(C)CS3)cc1` belongs -10.3% (inactive).
For the compound `CCOc1cc(S(=O)(=O)N2CCN(c3ccc(F)cc3)CC2)c(OCC)cc1-n1cnnn1`, the cytotoxicity is 2.6% (inactive).
To `COc1cc(-c2noc(CCCC(=O)NCc3ccccc3)n2)cc(OC)c1OC` belongs 6.8% (inactive).
Take `Cc1csc(NC(=O)c2cc3c(s2)CCC3)n1`: the cytotoxicity was 20.8% (inactive).
For `CCN(CC)S(=O)(=O)c1cccc(-c2nnc(SCC(=O)NC3CCCC3)n2N)c1`, the cytotoxicity is -9.2% (inactive).
With `Clc1cccc(-c2nnc(SC/C=C/c3ccccc3)n2Cc2ccco2)c1`, the cytotoxicity was -0.5% (inactive).
On to `COc1cccc(C(c2sc3nc(C)nn3c2O)N2CCc3ccccc3C2)c1` (stereo not drawn), for which the cytotoxicity is -7.4% (inactive).
With `O=C(Cc1cn2ccsc2n1)OCc1nc2ccccc2s1`, the cytotoxicity was -1.1% (inactive).
Consider `COc1ccc(C(=O)/C=C(\N)C(F)(F)F)c(O)c1`, for which the cytotoxicity is -3.6% (inactive).
Consider `CCCS(=O)(=O)C(=C(Nc1ccc(OC)cc1)Nc1ccc(OC)cc1)S(=O)(=O)CCC`, for which the cytotoxicity was 7.4% (inactive).
As to `Cc1ccc(C(=O)N2CCC(C(N)=O)CC2)cc1C`, the cytotoxicity was -2.5% (inactive).
In the case of `O=C(NCC(c1cccnc1)N1CCN(c2ccccc2F)CC1)c1ccccc1` (stereo not drawn), the cytotoxicity was -1.1% (inactive).
Then `CCOC(=O)c1ccc(NC(=O)CN2CCc3ccccc3C2)cc1`, with -3.7% (inactive); and `FC(F)(F)c1cc(-c2ccco2)nc(-n2cnc3ccccc32)n1`, with -14.2% (inactive); and `CCN(CC)c1ccc(-c2nn3c(-c4ccccc4OC)nnc3s2)cc1`, with 50.1% (active).
Consider `c1ccc(CSc2ncccn2)cc1`, for which the cytotoxicity was 4.3% (inactive).
In the case of `CCC(c1nnnn1C1CCCC1)N1CCN(c2ccccc2F)CC1` (stereo not drawn), the cytotoxicity was -20.4% (inactive).
